# Laboratory results published in the supplement of paper PMC10037445.
# The full ranking holds about 2,900 compounds; the median of “IRF Lucia reporter activity, fold change vs agonist alone” is about 0.9, and the highest 2% start at about 2.8. This is one part of a sample in which the highest values are shown more often than they occur.
# Legend:
# RAW-Dual [1] = assay: IRF Lucia reporter activity, fold change vs agonist alone; higher = enhanced IRF activity; conditions: agonist: MPLA (TLR4) […]
# Outline: (§1)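 Cytotoxic wells were those whose IncuCyte confluency was below 70% of agonist controls in both mask sets. The cells were RAW-Dual macrophages at 50,000 cells/well in DMEM on 384-well plates, dosed with 50 nL of library stock by pin tool, stimulated with a PRR agonist 1 h later, and kept at 37 °C, 5% CO2 for 20 hours. IRF and NF-κB reporter activity, as fold change over agonist-alone wells, came from supernatant read by QuantiLuc luminescence and QuantiBlue absorbance, respectively.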
# RAW-Dual [2] = assay: IRF Lucia reporter activity, fold change vs agonist alone; cytotoxicity flag (confluency mask): not cytotoxic; higher = enhanced IRF activity
# Outline: as §1
# RAW-Dual [3] = assay: IRF Lucia reporter activity, fold change vs agonist alone; cytotoxicity flag (confluency mask): cytotoxic (confluency <70% of control); higher = enhanced IRF activity
# Outline: as §1
# [4] = library stock concentration (final ~1000-fold dilution): 10 mM, cytotoxicity flag (confluency mask): not cytotoxic
# [5] = agonist: 3'3'-cGAMP (STING) 10 ug/mL
smiles,measurement,setting,value
CCC(C)CC(C)CCCCCCCCC(=O)NC1CC(O)C(NCCN)NC(=O)C2C(O)CCN2C(=O)C(C(O)CCN)NC(=O)C(C(O)C(O)c2ccc(O)cc2)NC(=O)C2CC(O)CN2C(=O)C(C(C)O)NC1=O (stereo unspecified),IRF Lucia reporter activity,"RAW-Dual [1]; library stock concentration (final ~1000-fold dilution): 10 mM water, cytotoxicity flag (confluency mask): not cytotoxic",1.21
Cn1cnc2c(F)c(Nc3ccc(Br)cc3Cl)c(C(=O)NOCCO)cc21,IRF Lucia reporter activity,RAW-Dual [1]; [4],2.77
Cn1cnc2c(F)c(Nc3ccc(Br)cc3Cl)c(C(=O)NOCCO)cc21 (library stock concentration (final ~1000-fold dilution): 10 mM),IRF Lucia reporter activity,RAW-Dual [2]; [5],0.69
same,IRF Lucia reporter activity,RAW-Dual [2]; agonist: LPS (TLR4) 0.1 ug/mL,3.1
Cn1cnc2c(F)c(Nc3ccc(Br)cc3F)c(C(=O)NOCCO)cc21 (library stock concentration (final ~1000-fold dilution): 10 mM),IRF Lucia reporter activity,RAW-Dual [2]; [5],0.728
same,IRF Lucia reporter activity,RAW-Dual [2]; agonist: LPS (TLR4) 0.1 ug/mL,2.67
Cn1cnc2c(F)c(Nc3ccc(Br)cc3F)c(C(=O)NOCCO)cc21,IRF Lucia reporter activity,RAW-Dual [1]; [4],2.67
COCCOc1nc(N)c2[nH]c(=O)n(Cc3ccc(C(=O)O)cc3)c2n1 (library stock concentration (final ~1000-fold dilution): 10 mM),IRF Lucia reporter activity,RAW-Dual [2]; [5],1.54
same,IRF Lucia reporter activity,RAW-Dual [2]; agonist: LPS (TLR4) 0.1 ug/mL,1.06
COC(C(=O)N1Cc2[nH]nc(NC(=O)c3ccc(N4CCN(C)CC4)cc3)c2C1)c1ccccc1 (stereo unspecified) (library stock concentration (final ~1000-fold dilution): 10 mM),IRF Lucia reporter activity,RAW-Dual [2]; [5],0.149
same,IRF Lucia reporter activity,RAW-Dual [2]; agonist: LPS (TLR4) 0.1 ug/mL,0.162
COC(C(=O)N1Cc2[nH]nc(NC(=O)c3ccc(N4CCN(C)CC4)cc3)c2C1)c1ccccc1 (stereo unspecified),IRF Lucia reporter activity,RAW-Dual [1]; [4],0.147
Cn1cncc1C(N)(c1ccc(Cl)cc1)c1ccc2c(c1)c(-c1cccc(Cl)c1)cc(=O)n2C (stereo unspecified) (library stock concentration (final ~1000-fold dilution): 10 mM),IRF Lucia reporter activity,RAW-Dual [3]; [5],0.374
same,IRF Lucia reporter activity,RAW-Dual [3]; agonist: LPS (TLR4) 0.1 ug/mL,0.641
Cn1cncc1C(N)(c1ccc(Cl)cc1)c1ccc2c(c1)c(-c1cccc(Cl)c1)cc(=O)n2C (stereo unspecified),IRF Lucia reporter activity,"RAW-Dual [1]; library stock concentration (final ~1000-fold dilution): 10 mM, cytotoxicity flag (confluency mask): cytotoxic (confluency <70% of control)",0.481
COC(=O)NC(C(=O)N1CCCC1c1ncc(-c2ccc(-c3ccc(-c4cnc(C5CCCN5C(=O)C(NC(=O)OC)C(C)C)[nH]4)cc3)cc2)[nH]1)C(C)C (stereo unspecified),IRF Lucia reporter activity,RAW-Dual [1]; [4],3.26
COC(=O)NC(C(=O)N1CCCC1c1ncc(-c2ccc3c(c2)OC(c2ccccc2)n2c-3cc3cc(-c4cnc(C5CCCN5C(=O)C(NC(=O)OC)C(C)C)[nH]4)ccc32)[nH]1)C(C)C (stereo unspecified),IRF Lucia reporter activity,RAW-Dual [1]; [4],1.01
COC(=O)NC(C(=O)N1CCCC1c1ncc(-c2ccc(-c3ccc(-c4cnc(C5CCCN5C(=O)C(NC(=O)OC)C(C)C)[nH]4)cc3)cc2)[nH]1)C(C)C.Cl.Cl (stereo unspecified),IRF Lucia reporter activity,RAW-Dual [1]; [4],5.97
COC(=O)NC(C(=O)N1CCCC1c1ncc(-c2ccc(-c3ccc(-c4cnc(C5CCCN5C(=O)C(NC(=O)OC)C(C)C)[nH]4)cc3)cc2)[nH]1)C(C)C (stereo unspecified) (library stock concentration (final ~1000-fold dilution): 10 mM),IRF Lucia reporter activity,RAW-Dual [2]; [5],1.04
same,IRF Lucia reporter activity,RAW-Dual [2]; agonist: LPS (TLR4) 0.1 ug/mL,4.15
COC(=O)NC(C(=O)N1CCCC1c1ncc(-c2ccc(-c3ccc(-c4cnc(C5CCCN5C(=O)C(NC(=O)OC)C(C)C)[nH]4)cc3)cc2)[nH]1)C(C)C.Cl.Cl (stereo unspecified) (library stock concentration (final ~1000-fold dilution): 10 mM),IRF Lucia reporter activity,RAW-Dual [2]; [5],0.948
same,IRF Lucia reporter activity,RAW-Dual [2]; agonist: LPS (TLR4) 0.1 ug/mL,7.56
COC(=O)NC(C(=O)N1CC2(CC2)CC1c1ncc(-c2ccc3c(c2)C(F)(F)c2cc(-c4ccc5nc(C6C7CCC(C7)N6C(=O)C(NC(=O)OC)C(C)C)[nH]c5c4)ccc2-3)[nH]1)C(C)C (stereo unspecified),IRF Lucia reporter activity,RAW-Dual [1]; [4],0.979
COC(=O)NC(C(=O)N1CC2(CC2)CC1c1ncc(-c2ccc3c(c2)C(F)(F)c2cc(-c4ccc5nc(C6C7CCC(C7)N6C(=O)C(NC(=O)OC)C(C)C)[nH]c5c4)ccc2-3)[nH]1)C(C)C (stereo unspecified) (library stock concentration (final ~1000-fold dilution): 10 mM),IRF Lucia reporter activity,RAW-Dual [2]; [5],0.913
same,IRF Lucia reporter activity,RAW-Dual [2]; agonist: LPS (TLR4) 0.1 ug/mL,1.23
COCC1CC(c2ncc(-c3ccc4c(c3)COc3cc5c(ccc6[nH]c(C7CCC(C)N7C(=O)C(NC(=O)OC)C(C)C)nc65)cc3-4)[nH]2)N(C(=O)C(NC(=O)OC)c2ccccc2)C1 (stereo unspecified),IRF Lucia reporter activity,RAW-Dual [1]; [4],0.857
COC(=O)NC(C(=O)N1CCCC1C(=O)Nc1ccc(C2CCC(c3ccc(NC(=O)C4CCCN4C(=O)C(NC(=O)OC)C(C)C)cc3)N2c2ccc(C(C)(C)C)cc2)cc1)C(C)C (stereo unspecified),IRF Lucia reporter activity,RAW-Dual [1]; [4],0.973
COC(=O)NC(C(=O)N1CCCC1c1ncc(-c2ccc3c(c2)OC(c2ccccc2)n2c-3cc3cc(-c4cnc(C5CCCN5C(=O)C(NC(=O)OC)C(C)C)[nH]4)ccc32)[nH]1)C(C)C (stereo unspecified) (library stock concentration (final ~1000-fold dilution): 10 mM),IRF Lucia reporter activity,RAW-Dual [2]; [5],1.07
same,IRF Lucia reporter activity,RAW-Dual [2]; agonist: LPS (TLR4) 0.1 ug/mL,1.16
COC(=O)NC(C(=O)N1CCCC1C(=O)Nc1ccc(C2CCC(c3ccc(NC(=O)C4CCCN4C(=O)C(NC(=O)OC)C(C)C)cc3)N2c2ccc(C(C)(C)C)cc2)cc1)C(C)C (stereo unspecified) (library stock concentration (final ~1000-fold dilution): 10 mM),IRF Lucia reporter activity,RAW-Dual [2]; [5],0.995
same,IRF Lucia reporter activity,RAW-Dual [2]; agonist: LPS (TLR4) 0.1 ug/mL,1.21
COCC1CC(c2ncc(-c3ccc4c(c3)COc3cc5c(ccc6[nH]c(C7CCC(C)N7C(=O)C(NC(=O)OC)C(C)C)nc65)cc3-4)[nH]2)N(C(=O)C(NC(=O)OC)c2ccccc2)C1 (stereo unspecified) (library stock concentration (final ~1000-fold dilution): 10 mM),IRF Lucia reporter activity,RAW-Dual [2]; [5],0.767
same,IRF Lucia reporter activity,RAW-Dual [2]; agonist: LPS (TLR4) 0.1 ug/mL,0.91
NC(=O)C(CCC(F)(F)F)N(Cc1ccc(-c2ncon2)cc1F)S(=O)(=O)c1ccc(Cl)cc1 (stereo unspecified),IRF Lucia reporter activity,RAW-Dual [1]; [4],1.3
NC(=O)C(CCC(F)(F)F)N(Cc1ccc(-c2ncon2)cc1F)S(=O)(=O)c1ccc(Cl)cc1 (stereo unspecified) (library stock concentration (final ~1000-fold dilution): 10 mM),IRF Lucia reporter activity,RAW-Dual [2]; [5],0.94
same,IRF Lucia reporter activity,RAW-Dual [2]; agonist: LPS (TLR4) 0.1 ug/mL,1.56
